Screening data deposited in PubChem BioAssay by National Center for Advancing Translational Sciences (NCATS).
Lassa entry inh = inhibitors of Lassa virus binding or cell entry; Lassa virus pseudotype entry inhibition, cell reporter; Potency, µM (series often up to 37.9 µM), without a hit: at the top dose activity change, negative = inhibition, hits mostly inhibitors; 300,000 compounds, 1.2% hits; AID 540256; calls by dose curve; tested in HEK293 cells; further: potency means the concentration at half of the fitted maximal effect; on the % scale 0 is the no-effect control and ±100 the full control effect; nearly all actives have a fitted effect of over 50% in size
MARV entry inh = inhibitors of Marburg virus binding or cell entry; Marburg virus pseudotyped entry inhibition, cell reporter; Potency, µM (doses to about 37.8 µM), for inactives: at the highest dose activity change, negative = inhibition, most hits filed as inhibitors; 300,000 compounds, 1.8% hits; AID 540276; calls by dose curve; tested in HEK293 cells; further: potency means the concentration at half of the fitted maximal effect; on the % scale 0 is the no-effect control and ±100 the full control effect
Pf growth 48h = P. falciparum growth inhibition at 48 hours (one generation) | P. falciparum luciferase growth in erythrocytes, 48 h | Potency, µM (highest dose often 28.7 µM), without a hit: at the highest dose activity change, negative = inhibition, usual class: inhibitors | 310,000 compounds, 5.9% hits | AID 504832; further: potency means the concentration at half of the fitted maximal effect; on the % scale 0 is the no-effect control and ±100 the full control effect
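Luciferase-expressing parasites in RBCs, 2% Hct / 0.1% parasitemia final; RPMI 1640 + 0.5% Albumax; 37 C, 5% CO2, one generation; luminescence read-out, lower signal = inhibition.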
Shiga toxin inh = blocks Shiga toxin action in Vero cells. Vero cells, Shiga toxin protein synthesis inhibition reporter. inhibition, % at 38.7 µM. 290,000 compounds, 9.2% hits. AID 2315; in the data active means inhibition mostly above about 28%, no sharp cut-off; inactive means mostly below about 43%; further: 0% is about no effect
Pf growth 96h = P. falciparum growth inhibition at 96 hours. P. falciparum luciferase reporter growth, 96 h. Potency, µM (highest dose often 28.7 µM), without a hit: top-dose activity change, negative = inhibition, actives largely listed as inhibitors. 320,000 compounds, 6.9% hits; further: potency means the concentration at half of the fitted maximal effect; on the % scale 0 is the no-effect control and ±100 the full control effect
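Infected RBCs, 2% Hct / 0.05% parasitemia final; luciferase-reporter P. falciparum; cpd 96 h, 37 C, 5% CO2; luciferase detection reagent; luminescence.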
Cycloheximide cs = counter-screen hit for Shiga toxin inhibitors, cycloheximide; cell reporter, cycloheximide protein synthesis inhibition counterscreen; max response, %; 300,000 compounds, 12% hits; in the data active means max response mostly above about 13%, no sharp cut-off; inactive means mostly below about 14%; further: read at 38.3 µM for the half of the compounds with a filed dose; 0% is about no effect
Active calls of the source: *; ? = inconclusive; · = no result shown; ! = not confirmed by another sample; [ ] = dose if it differs, or a comment. This is a sample that favours compounds with a hit; in the whole collection about 19% have one here. Unless noted, the call rests on the fitted dose curve; in most records, active means well fitted inhibition curve with a large enough effect; inconclusive means small, poorly fitted or top-dose-only effect, or another doubt; inactive means no such curve, though single readings can be large or run the other way.

SMILES	Lassa entry inh	MARV entry inh	Pf growth 48h	Shiga toxin inh	Pf growth 96h	Cycloheximide cs
O=C(CSc1nc2ccccc2c(=O)[nH]1)Nc1cccc([N+](=O)[O-])c1	2%	7%	-21%	14	1.2µM*	-2
O=C(N/N=C/c1ccc(-c2ccccc2[N+](=O)[O-])o1)c1cccnc1	7%	12%	1%	6	31%	16*
CCN(CC)S(=O)(=O)c1ccc(C)c(C)c1	-3%	-4%	·	-23	?	-3
O=C(c1ccc(C#Cc2ccccc2)o1)N1CCN(c2ccccn2)CC1	-14%	-10%	-19%	2	8.3µM*	-4
CC(=O)Oc1ccccc1C(=O)NC(C)CCc1ccccc1 (stereo unspecified)	-9%	-30%	15µM*	14	?	12
O=C(N/N=C\c1cccnc1)c1ccccc1O	11%	1%	3%	33*	-2%	23*
CCN(c1ccccc1)S(=O)(=O)c1ccc(C(=O)NCc2ccccn2)cc1	?	-1%	8%	·	48%	·
Cc1nc2ccc(NC3=NCCCCC3)cc2s1	?	-3%	·	-22	0%	-2
CCCN(CCC)C(=O)Cn1c(=O)n(CCCC(=O)NCc2ccco2)c(=O)c2sccc21	-26%[46.1 µM]	-7%[46.1 µM]	2%	-16	11%	-10
COc1cccc2c1C(=O)c1c(O)c3c(c(O)c1C2=O)C[C@@](O)(C(C)=O)C[C@@H]3O[C@H]1C[C@H](N)[C@H](O)[C@H](C)O1	?	0.23µM*	0.37µM*	42*!	0.59µM*	5
O=C(Oc1cccc(Oc2ccccc2)c1)N1CCOCC1	5%	9%	-17%	17	·	9
O=C(Nc1cccnc1)c1cc(-c2cccc(Cl)c2)on1	11%	?	94%	-14	38%	-2
O=[N+]([O-])c1ccccc1/C=N/NC1=NS(=O)(=O)c2ccccc21	17%[46.1 µM]	0%[46.1 µM]	?	30	38%	-2
O=C(Nc1ccccn1)c1ccc2ccccc2c1O	?	1%	71%	66*	-14%	40*
Cc1cc(NC(=O)CCCC(=O)N(CC(=O)NC2CCCCC2)c2ccccc2)no1	9%	-1%	-22%	21	1%	-2
COCCOc1ccc(C(F)(F)F)cc1NC(=O)COC(=O)c1c(C)noc1C	2%	-8%	9.3µM*	-5	4.7µM*	-5
Cn1c(=O)oc2cc(S(=O)(=O)CCC(=O)NCCc3ccccc3)ccc21	?	4%[46.1 µM]	?	-2	60%	2
COc1ccc(C2Nc3ccccc3NC3=C2C(=O)CC(C)(C)C3)cc1O (stereo unspecified)	?	?	?	70*	0%	24*
Cc1ccc(-n2nnnc2-c2cnc(-c3cccnc3)nc2C(F)(F)F)cc1	?	-37%	·	-4	?	7
C/C=C/C(=O)Nc1cccc(C2=NOC3(C2)C[C@H](C(N)=O)N(C(=O)c2ccccc2C(=O)c2ccccc2)C3)c1 (stereo partly specified)	·	·	9.3µM*	-10	12µM*	-6
CCN(CC)CCCOc1ccc(Cl)c(Cl)c1	-20%	?	-7%	-10	?	-3
O=C(Nc1ccc(Cl)cc1)Nc1nc(-c2ccccc2)cs1	·	·	-17%	43	?	6
CCOc1ccc(C(=O)CC(C(=O)O)N2CCCCC2)cc1 (stereo unspecified)	·	·	-26%	·	?	·
CCCC(=O)Nc1cc(C)c(NC(=O)c2ccccn2)cn1	24%	8%[46.1 µM]	75%	86*	12%	28*
Cc1cc(NC(=O)CCN2CCCCC2)ccc1Br	·	·	10%	1	2.6µM*	-2
SMILES	Lassa entry inh	MARV entry inh	Pf growth 48h	Shiga toxin inh	Pf growth 96h	Cycloheximide cs
Cc1nonc1NC(=O)OC1CCCCC1	-4%	0%	?	8	1µM*	-6
Cc1ccc2ccc3ccc(C)nc3c2n1	·	·	0.23µM*	9	18%	6
O=P(c1ccccc1)(c1ccccc1)c1nc(-c2ccccc2)oc1NCc1ccccc1	24%[46.1 µM]	?	5.9µM*	23	9.3µM*	13
CC1Cc2cc(/C(O)=C3/C(=O)C(=O)N(CCCn4ccnc4)C3c3cccnc3)ccc2O1 (stereo unspecified)	-28%	?	-6%	-21	1%	8
CCOC(=O)c1c(C)c(C)n(Cc2ccc(OC)c(OC)c2)c1C	-23%	?	8.3µM*	-5	?	-5
COC(=O)c1sccc1-c1ccc(C(=O)Nc2ccccc2)o1	3%	6%	135%	75*	142%	78*
CCOc1ccccc1NC(=O)c1cc(S(=O)(=O)N2CCOCC2)ccc1C	3%	11%	-10%	8	12µM*	0
CC(C)C(OC(=O)c1ccccc1)c1nccc2ccccc12 (stereo unspecified)	11%	-12%	-1%	86*	32%	49*
CCC(=O)Nc1nc2c(OC)ccc(OC)c2s1	·	·	·	-20	-3%	-8
COc1ccc(CC2(CO)CCN(Cc3cnn(C)c3C)CC2)cc1	·	·	-23%	-3	?	1
CCN1CCN(c2cc(C)c3cc(NC(=S)N(CC)CC)ccc3n2)CC1	·	·	13µM*	8	66%	-4
COc1ccc(-n2c(=O)c3ccccc3n(CC(=O)NCCc3ccc(OC)c(OC)c3)c2=O)cc1	26%[46.1 µM]	2%[46.1 µM]	·	·	·	·
Cc1cc(NC(=O)CCC(=O)N(c2ccc(F)cc2)C(C(=O)NC2CCCC2)c2ccc(C)o2)no1 (stereo unspecified)	·	·	9.3µM*	13	32%	18
Cc1cc2c(cc1C)NC(c1c(C)n(C)n(-c3ccccc3)c1=O)C1=C(CC(C)(C)CC1=O)N2 (stereo unspecified)	-26%	?	?	39*	10µM*	19*
CCn1c(C)c(C2N3CC4(C)CN2CC(CC)(C3)C4=O)c2ccccc21 (stereo unspecified)	?	-6%[46.1 µM]	·	·	·	·
C=CCc1cc(Cl)ccc1OCCN(C)C	3%	?	2%	-14	52%	1
O=C(c1ccc(F)cc1)N1CCOC(c2nc(-c3ccc(F)cc3)no2)C1 (stereo unspecified)	·	·	6%	·	27%	·
CC1CCCCC1NC(=O)Cn1c(=O)oc2cc(S(=O)(=O)N3CCCC3)ccc21 (stereo unspecified)	·	·	-8%	-1	10µM*	-1
Cc1nc(-c2ccc(Cl)cc2)sc1C1(C)CC(c2ccc([N+](=O)[O-])cc2)=NO1 (stereo unspecified)	·	·	37%	2	17%	6
